Hits are enriched below; roughly 1.4% of the tested compounds scored in any of these assays.
Mac1 fbg inh = inhibitors of human CD11b/CD18 binding to fibrinogen. 0.54% of 93,000 active. AID 1497. inhibition, % at 10 µM. P05107+P11215. K562 CD11b/CD18 adhesion to fibrinogen, ATPlite luminescence; Mn2+ added to activate the integrin;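 active = primary inhibition of 50% or more at 10 µM, then 40% or more on retest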
Target sequence (P05107 whole entry, looked up, other chains not shown): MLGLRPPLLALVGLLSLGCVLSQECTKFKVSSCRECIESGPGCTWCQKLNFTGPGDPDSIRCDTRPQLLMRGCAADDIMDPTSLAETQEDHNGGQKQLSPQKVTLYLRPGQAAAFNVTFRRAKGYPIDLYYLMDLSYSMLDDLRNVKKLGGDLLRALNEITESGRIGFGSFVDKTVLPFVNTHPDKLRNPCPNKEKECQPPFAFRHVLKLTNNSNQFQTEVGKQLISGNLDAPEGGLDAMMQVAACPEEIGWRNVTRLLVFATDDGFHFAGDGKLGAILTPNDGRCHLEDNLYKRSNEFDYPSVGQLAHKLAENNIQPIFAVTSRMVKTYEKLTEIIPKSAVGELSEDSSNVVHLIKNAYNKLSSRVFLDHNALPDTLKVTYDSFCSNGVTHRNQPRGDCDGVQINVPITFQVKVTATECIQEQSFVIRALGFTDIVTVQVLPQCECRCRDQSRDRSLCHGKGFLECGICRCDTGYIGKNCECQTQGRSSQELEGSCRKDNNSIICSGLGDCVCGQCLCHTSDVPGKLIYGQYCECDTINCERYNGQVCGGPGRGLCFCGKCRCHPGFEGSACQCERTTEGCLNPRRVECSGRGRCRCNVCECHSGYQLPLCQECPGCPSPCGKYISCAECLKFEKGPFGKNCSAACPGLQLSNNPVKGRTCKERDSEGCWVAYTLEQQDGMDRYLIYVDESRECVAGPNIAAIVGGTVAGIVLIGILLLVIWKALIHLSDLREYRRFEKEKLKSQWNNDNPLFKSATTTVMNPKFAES
GALR2 blocker = blocks the human galanin receptor 2; O43603; GALR2-expressing cells, antagonist mode; inhibition, % at 4 µM; 0.39% of 140,000 active; in the data active = inhibition above about 27%;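 also: cells stimulated with galanin 1-16 at roughly its EC80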
S1P2 antag = blocks the human S1P2 receptor; O95136; cell-based S1P2 antagonist assay, inhibition at 5 uM; inhibition, % at 5 µM; 0.21% of 97,000 active; AID 736; in the data active = inhibition above about 45%;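 also: CRE beta-lactamase reporter cells expressing human S1P2 stimulated with S1P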
S1P2 agonist = agonists of human S1P2 receptor. activation, % at 4.5 µM. 0.46% of 97,000 active. S1P2-expressing cell line, agonist reporter read-out. O95136. AID 729; in the data active = activation above about 16%
GALR2 ag = activates the human galanin receptor 2; AID 803; O43603; GALR2-expressing cells, agonist activation read-out; activation, % (no concentration beside the values); 0.48% of 140,000 active; in the data active = activation above about 5%, passing the limit was not always enough
Mac1 fbg enh = CD11b/CD18-fibrinogen binding enhancement | 0.07% of 93,000 active | K562 CD11b/CD18 adhesion to fibrinogen, ATPlite luminescence | activation, % at 10 µM | P05107+P11215;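 active = 10 µM primary screen giving 50% or more activity, confirmed by 40% or more on retest at that dose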
Each line names hits and unclear results; the compound was inactive in the other large screens.

CCn1c(Cc2ccccc2)nnc1SCc1cccc(C(=O)O)c1	none (no result: Mac1 fbg inh, S1P2 antag, S1P2 agonist, Mac1 fbg enh)
COCCn1c(C)cc(C2=NNC(=Nc3ccc(Cl)cc3Cl)SC2)c1C	Mac1 fbg enh 82
Cc1ccc(-c2nnc(SCC(=O)Nc3ccc4c(c3)oc3ccccc34)n2C)c(Cl)c1	Mac1 fbg inh 60
COC(=O)c1ccc(NC(=O)Nc2ccc(F)cc2)cc1	none (no result: S1P2 antag, S1P2 agonist)
C=CCNc1ncnc2c1[nH]c1ccc(Cl)cc12	Mac1 fbg inh 87
O=C(Nc1ccc(F)cc1)c1sc2cc(C(F)(F)F)cnc2c1-c1cccs1	S1P2 antag 84
COc1cc(-c2nn3c(COc4ccccc4)nnc3s2)cc(OC)c1OC	none (no result: S1P2 antag, S1P2 agonist)
CON/C=C(\C=Nc1ccc(Cl)cc1)c1ncc(C(F)(F)F)cc1Cl	S1P2 antag 47
CCCn1c(C)cc(C(=O)COC(=O)c2cc(S(=O)(=O)NCC(C)C)c(Cl)cc2Cl)c1C	S1P2 agonist 29
Cc1nn(-c2ccccc2)c(C)c1C(=O)OCC(=O)c1c(N)n(CC(C)C)c(=O)n(C)c1=O	Mac1 fbg inh 65 (no result: S1P2 antag, S1P2 agonist)
O=C(NC1CCCC1)C(c1ccsc1)N(CCc1ccccc1)C(=O)Cc1cccs1 (stereo not drawn)	GALR2 ag 6.0 (no result: Mac1 fbg inh, S1P2 antag, S1P2 agonist, Mac1 fbg enh)
Cc1ccc(-c2noc(CCC(=O)NCC3CCCO3)n2)cc1 (stereo not drawn)	none
CNC(=O)CSc1nnc(SCCC(=O)O)s1	none (no result: Mac1 fbg inh, S1P2 antag, S1P2 agonist, Mac1 fbg enh)
NC1=NC(=O)/C(=C/c2cn(CCC(=O)O)nc2-c2ccc(Cl)cc2)S1	none (no result: Mac1 fbg inh, S1P2 antag, S1P2 agonist, Mac1 fbg enh)
N#Cc1c(-c2ccccc2)nc(-c2ccccc2)[nH]c1=O	Mac1 fbg inh 52
Cc1ccc(/C=C/C(=O)c2ccccc(=O)c2O)cc1C	none (no result: Mac1 fbg inh, S1P2 antag, S1P2 agonist, Mac1 fbg enh)
Cc1cc(Cl)c(S(=O)(=O)N2CCN(c3ccc(F)cc3)CC2)cc1OCC(=O)NC1CCCCC1	Mac1 fbg inh 94
COC(=O)c1c(-c2ccc(Br)cc2)csc1NC(=O)Cc1ccc(OC)c(OC)c1	none
CCOC(=O)CCc1nc2ccccc2[nH]c1=O	none
Cc1cccc(N2CCN(c3cc(C)nc4nnnn34)CC2C)c1 (stereo not drawn)	GALR2 ag 5.4 (no result: S1P2 antag, S1P2 agonist)
CC(=O)Nc1ccc(-c2cn3cc(C)ccc3n2)cc1	none (no result: Mac1 fbg inh, S1P2 antag, S1P2 agonist, Mac1 fbg enh)
O=C(C1CC1)N1CCC(c2nc(-c3ccc(S(=O)(=O)NCC4CCCO4)cc3)no2)CC1 (stereo not drawn)	Mac1 fbg inh 62
N#CC1=C(N)Oc2c(O)cc3ccccc3c2C1c1ccsc1 (stereo not drawn)	Mac1 fbg inh 70 (no result: S1P2 antag, S1P2 agonist)
CC(C)CNS(=O)(=O)c1ccc(CCC(=O)O)cc1	none
O=C1c2oc3ccccc3c(=O)c2C(c2cccc(Br)c2)N1Cc1ccco1 (stereo not drawn)	Mac1 fbg enh 60
Cc1cccc(-c2nc(CSCC(=O)N3CCN(Cc4ccc5c(c4)OCO5)CC3)c(C)o2)c1	Mac1 fbg inh 81 (no result: S1P2 antag, S1P2 agonist)
CCCCn1c(NC(C)=O)c(C#N)c2nc3ccccc3nc21	none
COc1ccc2cc(S(=O)(=O)NCCCN3CCOCC3)ccc2c1	S1P2 agonist 57
COc1ccc(/C=N/NC(=O)c2nc(-c3ccccc3)cc(-c3ccccc3)n2)cc1	S1P2 antag 54
Cc1ccc(/C=N/NC(=O)c2ccoc2C)o1	none (no result: Mac1 fbg inh, S1P2 antag, S1P2 agonist, Mac1 fbg enh)
Cn1c(=N)c(S(=O)(=O)c2ccccc2)cc2c(=O)n3ccccc3nc21	S1P2 agonist 22
CN(C)c1ccc(/C=N/n2ncc3ccccc32)cc1	GALR2 ag 25 (no result: S1P2 antag, S1P2 agonist)
FC(F)(F)c1cnc(NNC(=S)Nc2ccccc2Cl)c(Cl)c1	Mac1 fbg inh 100 (no result: S1P2 antag, S1P2 agonist)
CCOC(=O)c1c(NC(=O)CC2SC(=NC)N(C)C2=O)sc(C)c1C (stereo not drawn)	none
Cc1ccc(CNC(=O)c2cc3c(=O)n4ccccc4nc3n(CC3CCCO3)c2=N)cc1 (stereo not drawn)	GALR2 ag 8.3 (no result: S1P2 antag, S1P2 agonist)
Cc1ccc(S(=O)(=O)N(C(=O)c2ccncc2)c2ccc(OC(=O)c3ccncc3)c3ccccc23)c(C)c1	Mac1 fbg inh 72
CC(=O)N(Cc1cc(=O)[nH]c2ccccc12)c1ccc(C)cc1	none
CC(C)CNS(=O)(=O)c1cc(C(=O)OCC(=O)c2ccc3c(c2)OCCO3)c(Cl)cc1Cl	none (no result: Mac1 fbg inh, S1P2 antag, S1P2 agonist, Mac1 fbg enh)
COc1ccc(/C=N/NC(=O)c2ccc(COc3ccccc3Cl)o2)c(OC)c1C	GALR2 ag 8.0 (no result: Mac1 fbg inh, S1P2 antag, S1P2 agonist, Mac1 fbg enh)
NC(=O)c1ccsc1NC(=O)COC(=O)Cc1cccc2ccccc12	Mac1 fbg inh 84
Cc1ccc(S(=O)(=O)N2CCCC2C(=O)Oc2ccccc2)cc1 (stereo not drawn)	S1P2 agonist 36
O=C(NC(=S)N1CCCCC1)C12CC3CC(CC(C3)C1)C2	none
Cc1ccc(Cn2cccc(-c3nc4ccccc4s3)c2=O)cc1	S1P2 agonist 77, GALR2 ag 65
Cc1ccc(-c2nnc(N(C)C(=O)c3cccnc3)s2)cc1	none (no result: Mac1 fbg inh, Mac1 fbg enh)
CS(=O)(=O)c1nc(-c2cccs2)cc(C(F)(F)F)n1	GALR2 blocker 38
O=S(=O)(Nc1nc2ccccc2nc1N1CCN(c2ccccn2)CC1)c1ccc(Cl)cc1	Mac1 fbg inh 102
CS(=O)(=O)c1ccc2nc(NC(=O)Nc3ccc(Cl)c(Cl)c3)sc2c1	none (no result: Mac1 fbg inh, S1P2 antag, S1P2 agonist, Mac1 fbg enh)
COc1cccc(S(=O)(=O)NCc2ccc(C(=O)Nc3cccc(Cl)c3)cc2)c1	Mac1 fbg inh 55
N=c1c(S(=O)(=O)c2ccc(Cl)cc2)cc2c(=O)n3ccccc3nc2n1CCN1CCOCC1	GALR2 ag 8.3 (no result: S1P2 antag, S1P2 agonist)
Cc1c(NP(=O)(Oc2ccccc2F)Oc2ccccc2F)c(=O)n(-c2ccccc2)n1C	none (no result: Mac1 fbg inh, S1P2 antag, S1P2 agonist, Mac1 fbg enh)
COC(=O)c1ccc2nc(C)c(C)nc2c1	none (no result: Mac1 fbg inh, Mac1 fbg enh)
O=c1cc(CNCCCO)c2ccccc2[nH]1	S1P2 agonist 23
CN1c2ccccc2N(C)C1(C)c1ccccc1	none (no result: Mac1 fbg inh, S1P2 antag, S1P2 agonist, Mac1 fbg enh)
Cc1cccn2c(=O)c3cc(C(=O)NC4CCCC4)c(=N)n(C4CCCC4)c3nc12	GALR2 ag 5.0 (no result: S1P2 antag, S1P2 agonist)
O=S(=O)(NC1c2cccc3cccc(c23)C1N1CCNCC1)c1ccccc1 (stereo not drawn)	none
COc1ccc(C2Nc3ccccc3C(=O)N2c2ccccc2)cc1CSc1ccccn1 (stereo not drawn)	none (no result: S1P2 antag, S1P2 agonist)
Cc1cc(NC(=O)CCC(=O)N(c2ccccc2)C(C(=O)NC2CCCC2)c2ccccc2)no1 (stereo not drawn)	none (no result: Mac1 fbg inh, Mac1 fbg enh)
Cc1cc(C(=O)CN2C(=O)NC3(CCCc4ccccc43)C2=O)c(C)n1Cc1ccccc1 (stereo not drawn)	none
CCSc1nnc(NC(=O)NC(CC)(C(F)(F)F)C(F)(F)F)s1	none
Cc1nn(-c2ccc(Cl)cc2)c2sc(C(=O)N3CCN(C(=O)c4ccco4)CC3)cc12	none (no result: GALR2 blocker, S1P2 antag, S1P2 agonist, GALR2 ag)
Cc1ccc(-c2nc(CSCC(=O)N3CCN(c4ccccn4)CC3)c(C)o2)cc1	Mac1 fbg inh 88
Nc1nc2c(F)cccc2s1	none (no result: S1P2 antag, S1P2 agonist)
C=CCn1c(NC(=O)c2ccccc2Cl)c(C#N)c2nc3ccccc3nc21	Mac1 fbg inh 97
CCOC(=O)Cc1nc2ccccc2[nH]1	GALR2 ag 5.4
COc1ccc(/C=N/NC(=O)c2nc(-c3ccccc3)cc(-c3ccccc3)n2)cc1O	none (no result: Mac1 fbg inh, S1P2 antag, S1P2 agonist, Mac1 fbg enh)
Cc1ccc(Cn2cccc(NC(=O)NCc3ccccc3)c2=O)cc1	none (no result: Mac1 fbg inh, Mac1 fbg enh)
CC(C)OCCCNC(=O)c1cccs1	none

Compound activity from PubChem BioAssay.
